From ChEMBL document CHEMBL1961873, “Compounds: GSK PKIS; Assays: Nanosyn kinase panel” (2012)

Tests used:
[1] = target: Sphingosine kinase 1 (Homo sapiens) (UniProt Q9NYA1); conditions: at 1 µM;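 also: mean SPHK1 inhibition value reported from the GSK PKIS kinase panel screen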
[2] = target: T1, Sphingosine kinase 2 (Homo sapiens) (UniProt Q9NRA0); conditions: at 0.1 µM
T1 sequence (whole entry): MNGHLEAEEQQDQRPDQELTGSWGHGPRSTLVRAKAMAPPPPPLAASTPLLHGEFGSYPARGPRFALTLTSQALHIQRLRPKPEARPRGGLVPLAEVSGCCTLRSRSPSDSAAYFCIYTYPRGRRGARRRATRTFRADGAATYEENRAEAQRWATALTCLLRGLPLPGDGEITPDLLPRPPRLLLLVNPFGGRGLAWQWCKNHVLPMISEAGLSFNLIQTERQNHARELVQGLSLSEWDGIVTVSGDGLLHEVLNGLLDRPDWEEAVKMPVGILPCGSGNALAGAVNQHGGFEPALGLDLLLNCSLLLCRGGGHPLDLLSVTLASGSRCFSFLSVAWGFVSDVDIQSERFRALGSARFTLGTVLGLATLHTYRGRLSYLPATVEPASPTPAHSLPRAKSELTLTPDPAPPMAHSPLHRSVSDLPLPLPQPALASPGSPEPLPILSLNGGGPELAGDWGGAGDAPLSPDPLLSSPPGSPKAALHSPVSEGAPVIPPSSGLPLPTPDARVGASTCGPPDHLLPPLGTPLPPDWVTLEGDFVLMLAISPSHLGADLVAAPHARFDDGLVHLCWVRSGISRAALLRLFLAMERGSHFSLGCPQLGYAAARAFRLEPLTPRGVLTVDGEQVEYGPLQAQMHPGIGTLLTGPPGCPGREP

[3] = target: T1, Sphingosine kinase 2 (Homo sapiens); conditions: at 1 µM
[4] = target: Casein kinase II subunit alpha (Homo sapiens) (UniProt P68400); conditions: at 0.1 µM
Chain of Casein kinase II subunit alpha (Homo sapiens) (P68400 whole entry, looked up): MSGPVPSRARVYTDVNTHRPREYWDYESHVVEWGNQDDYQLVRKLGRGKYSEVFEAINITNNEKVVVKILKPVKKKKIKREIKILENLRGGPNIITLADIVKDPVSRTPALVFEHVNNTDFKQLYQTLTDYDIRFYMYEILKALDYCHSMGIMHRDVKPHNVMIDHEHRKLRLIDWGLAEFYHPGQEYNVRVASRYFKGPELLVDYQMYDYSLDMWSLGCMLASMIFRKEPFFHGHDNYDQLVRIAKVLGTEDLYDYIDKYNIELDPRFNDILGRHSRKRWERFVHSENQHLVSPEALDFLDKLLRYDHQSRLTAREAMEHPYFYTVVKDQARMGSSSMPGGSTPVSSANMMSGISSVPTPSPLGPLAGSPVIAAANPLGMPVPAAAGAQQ

[5] = target: Casein kinase II subunit alpha (Homo sapiens) (UniProt P68400); conditions: at 1 µM
[6] = target: T2, Inhibitor of nuclear factor kappa-B kinase subunit alpha (Homo sapiens) (UniProt O15111); conditions: at 0.1 µM
T2 sequence (whole entry): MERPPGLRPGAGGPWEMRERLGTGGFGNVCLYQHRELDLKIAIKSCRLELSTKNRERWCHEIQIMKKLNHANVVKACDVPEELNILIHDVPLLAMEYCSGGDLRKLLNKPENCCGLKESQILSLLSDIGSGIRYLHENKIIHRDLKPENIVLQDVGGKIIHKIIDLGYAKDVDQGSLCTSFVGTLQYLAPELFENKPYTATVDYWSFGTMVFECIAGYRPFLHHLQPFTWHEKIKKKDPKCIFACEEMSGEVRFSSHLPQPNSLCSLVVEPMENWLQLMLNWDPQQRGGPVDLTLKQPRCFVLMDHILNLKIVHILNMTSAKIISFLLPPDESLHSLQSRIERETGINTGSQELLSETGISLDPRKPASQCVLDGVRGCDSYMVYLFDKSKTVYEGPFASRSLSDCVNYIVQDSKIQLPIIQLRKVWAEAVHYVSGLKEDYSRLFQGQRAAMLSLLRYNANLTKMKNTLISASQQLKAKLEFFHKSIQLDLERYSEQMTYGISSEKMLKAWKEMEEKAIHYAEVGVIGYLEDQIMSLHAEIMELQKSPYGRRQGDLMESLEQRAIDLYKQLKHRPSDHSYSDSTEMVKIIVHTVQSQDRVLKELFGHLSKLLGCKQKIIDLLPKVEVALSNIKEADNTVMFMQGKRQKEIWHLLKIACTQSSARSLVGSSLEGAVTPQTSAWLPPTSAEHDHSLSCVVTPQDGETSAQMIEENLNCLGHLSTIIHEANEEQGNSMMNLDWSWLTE

[7] = target: T2, Inhibitor of nuclear factor kappa-B kinase subunit alpha (Homo sapiens); conditions: at 1 µM
[8] = target: T3, Inhibitor of nuclear factor kappa-B kinase subunit beta (Homo sapiens) (UniProt O14920); conditions: at 0.1 µM
T3 sequence (whole entry): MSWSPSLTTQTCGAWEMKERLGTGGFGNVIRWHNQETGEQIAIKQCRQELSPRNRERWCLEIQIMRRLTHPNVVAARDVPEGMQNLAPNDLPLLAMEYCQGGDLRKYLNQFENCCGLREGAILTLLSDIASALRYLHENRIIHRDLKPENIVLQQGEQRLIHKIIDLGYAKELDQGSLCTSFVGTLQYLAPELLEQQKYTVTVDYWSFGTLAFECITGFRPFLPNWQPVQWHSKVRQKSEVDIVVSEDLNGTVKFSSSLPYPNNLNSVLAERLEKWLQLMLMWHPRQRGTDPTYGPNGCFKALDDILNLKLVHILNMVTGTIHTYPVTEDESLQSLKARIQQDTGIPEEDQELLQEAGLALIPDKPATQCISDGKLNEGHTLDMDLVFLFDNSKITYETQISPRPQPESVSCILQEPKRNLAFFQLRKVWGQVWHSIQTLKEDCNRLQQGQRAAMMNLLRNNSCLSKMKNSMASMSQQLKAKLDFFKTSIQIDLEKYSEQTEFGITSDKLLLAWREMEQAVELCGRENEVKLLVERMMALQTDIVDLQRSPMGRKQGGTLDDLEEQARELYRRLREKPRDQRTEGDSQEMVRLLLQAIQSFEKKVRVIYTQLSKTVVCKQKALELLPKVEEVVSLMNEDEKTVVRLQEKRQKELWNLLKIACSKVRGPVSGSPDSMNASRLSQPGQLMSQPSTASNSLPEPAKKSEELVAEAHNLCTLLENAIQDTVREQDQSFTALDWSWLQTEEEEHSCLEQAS

[9] = target: T3, Inhibitor of nuclear factor kappa-B kinase subunit beta (Homo sapiens); conditions: at 1 µM
[10] = target: T4, Inhibitor of nuclear factor kappa-B kinase subunit epsilon (Homo sapiens) (UniProt Q14164); conditions: at 0.1 µM;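 also: mean inhibition of IKKε reported, from the GSK PKIS dataset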
T4 sequence (whole entry): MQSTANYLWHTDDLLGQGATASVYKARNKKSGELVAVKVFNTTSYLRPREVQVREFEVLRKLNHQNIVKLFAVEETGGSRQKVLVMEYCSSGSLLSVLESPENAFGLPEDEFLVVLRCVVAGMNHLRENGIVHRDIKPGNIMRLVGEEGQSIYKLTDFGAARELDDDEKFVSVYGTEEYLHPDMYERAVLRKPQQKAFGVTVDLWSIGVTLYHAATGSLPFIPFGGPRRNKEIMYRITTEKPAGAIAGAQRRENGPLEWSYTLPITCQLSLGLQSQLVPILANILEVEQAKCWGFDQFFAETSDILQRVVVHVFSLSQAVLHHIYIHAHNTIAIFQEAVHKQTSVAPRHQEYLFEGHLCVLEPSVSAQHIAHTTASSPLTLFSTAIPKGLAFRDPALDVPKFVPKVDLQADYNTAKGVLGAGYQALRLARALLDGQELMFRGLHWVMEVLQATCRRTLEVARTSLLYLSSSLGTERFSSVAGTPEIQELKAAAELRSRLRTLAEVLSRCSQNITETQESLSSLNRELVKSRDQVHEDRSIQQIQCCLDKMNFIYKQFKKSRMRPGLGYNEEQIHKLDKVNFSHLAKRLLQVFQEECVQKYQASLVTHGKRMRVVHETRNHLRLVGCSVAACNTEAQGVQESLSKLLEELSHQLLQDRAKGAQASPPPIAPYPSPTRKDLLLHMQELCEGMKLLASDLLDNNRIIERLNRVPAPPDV

Chain of Sphingosine kinase 1 (Homo sapiens) (Q9NYA1 whole entry): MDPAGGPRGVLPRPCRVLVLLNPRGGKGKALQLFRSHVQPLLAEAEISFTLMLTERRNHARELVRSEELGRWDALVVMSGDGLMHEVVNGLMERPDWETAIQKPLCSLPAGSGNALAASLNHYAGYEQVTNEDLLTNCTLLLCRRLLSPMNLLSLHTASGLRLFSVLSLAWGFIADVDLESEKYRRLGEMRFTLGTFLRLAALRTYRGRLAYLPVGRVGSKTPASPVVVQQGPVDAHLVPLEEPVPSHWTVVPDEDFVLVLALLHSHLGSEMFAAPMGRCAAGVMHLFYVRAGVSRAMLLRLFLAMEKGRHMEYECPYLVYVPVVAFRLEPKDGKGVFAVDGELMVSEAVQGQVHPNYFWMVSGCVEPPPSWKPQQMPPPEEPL

SMILES	inhibition [1] [%]	inhibition [2] [%]	inhibition [3] [%]	inhibition [4] [%]	inhibition [5] [%]	inhibition [6] [%]	inhibition [7] [%]	inhibition [8] [%]	inhibition [9] [%]	inhibition [10] [%]
COC(=O)c1cncc(/C=C/c2c(C)cc(O)cc2C)c1	-4	-0.39	-0.47	3.51	11.9	3.28	5.67	4.7	7.41	8.93
c1ccc(Cc2nc3ccc(Nc4ncnc5ccccc45)cc3[nH]2)cc1	-0.48	0.11	-0.64	3.02	9.95	-0.9	6.86	5.53	8.45	5.38
Oc1cccc(-c2nc(-c3ccccc3)[nH]c2-c2ccncc2)c1	-1.58	0.02	-1.65	3.96	9.51	2.95	5.47	5.25	3.12	5.43
C[C@@H](Oc1cc(-n2cnc3ccc(OC[C@@H](O)CO)cc32)sc1C(N)=O)c1ccccc1Cl	0.3	0	0.27	1.09	10.2	-0.83	-3.48	-3.56	-1.92	-2.16
Cc1ccc2c(-c3ccnc(Nc4ccc5c(c4)OCCO5)n3)c(-c3ccc(C(F)(F)F)cc3)nn2n1	-4.65	-0.54	1.85	9.31	1.49	0.44	0.46	-1.92	-5.04	4.65
Cc1ccc2c(c1)/C(=N/Nc1ccc(S(N)(=O)=O)cc1)C(=O)N2	0.07	0.19	0.62	-2.8	-4.47	8.72	4.99	1.92	1.12	-5.56
COc1cc(/C=N/Nc2ncnc3c2cnn3C(C)C)ccc1O	7.48	-1.04	1.89	2.91	11.8	-0.1	-0.51	2.79	-2.39	1.71
Cc1ccc2c(-c3ccnc(Nc4cccc(C(F)(F)F)c4)n3)c(-c3ccccc3)nn2n1	-0.04	0	0	1.2	3.98	1.79	5.16	4.63	8.3	7.46
CN(C)c1cc2c(Nc3ccc4c(cnn4Cc4ccccc4)c3)ncnc2cn1	-2	-0.22	-1.13	1.2	-0.12	3.64	8.41	3.68	3.14	3.9
Cc1cc(Cl)cc2c1NC(=O)C2=NNc1ccc(S(N)(=O)=O)cc1	-2.79	-0.11	-2.78	3.02	8.79	1.51	10.1	8.97	7.33	6.15
COc1ccc(-c2nn3ncccc3c2-c2ccnc(Nc3cccc(C(F)(F)F)c3)n2)cc1	1.42	-1.04	-0.08	6.68	1.12	3.17	8.21	3.3	4.64	4.96
COc1cccc(-n2ncc3c(N/N=C/c4ccc(C)cc4)ncnc32)c1	1.5	0.29	-0.22	-0.43	23.1	12	9.99	6.84	9.36	5.66
CS(=O)(=O)Nc1cccc(-c2ccc3c(NC(=O)C4CC4)n[nH]c3c2)c1	-0.74	1	0.16	-2.9	-3.51	-2.77	-6.36	8.91	3.62	2.67
COc1cc(Nc2nccc(-c3cnn4ncccc34)n2)cc(OC)c1	0.57	0	0.21	8.84	42.7	17.4	71.4	5.71	24.5	5.75
COc1ccc2ncnc(Nc3ccc(OCc4ccccc4)cc3)c2c1	-2.59	0.06	0.29	3.44	7.23	2.22	-0.08	2.67	3.67	3.74
c1ccc(Nc2ncc(-c3ccccc3)o2)cc1	5.25	0.84	7.14	8.1	4.81	4.42	6.78	5.92	7.79	3.13
COc1cc2ncnc(Nc3ccc4c(cnn4Cc4ccccc4)c3)c2cc1OC	2.19	0.07	0.14	-5.08	4.31	2.23	8.23	3.63	3.81	2.69
